From PubChem BioAssay (NCI)
This is part of a sample that, as a whole, favours compounds with a hit. Of some 83,000 tested, about 20% had one in any assay.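 Single-concentration screen, 48 h exposure, 96-well plates. Endpoint: percent growth. Below 10 = active.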 Unmarked numbers belong to inactive results. The source made the active and inactive calls.

Test system: MDA-MB-468 breast
Assay: NCI-60 one-dose screen, 48 h (100 = growth as untreated, 0 = no growth, -100 = all killed)
Conditions: 10 µM unless noted

| Structure (SMILES) | growth |
| --- | --- |
| COC(=O)c1ccc(NC(=O)Nc2ccc(C(=O)OC)cc2)cc1 | 97.9% |
| C=C(C)[C@@H]1CC[C@]2(C)[C@H](CC[C@@H]3[C@@H]([C@@](C)(O)CCC=C(C)C)CC[C@]32C)[C@@]1(C)CCC(=O)N1CCN(C)CC1 | -82.2% [100 µM] (active) |
| CC(O)CN1CCCCC1 (centres undefined) | 104% |
| N#Cc1cc(-c2nc3ccccc3s2)c(=O)n(NS(=O)(=O)c2ccccc2)c1N | 118% |
| C=C1CC[C@H]2[C@@](C)(CCC3OC(c4ccc(OCc5cn(C6CC(OC(C)=O)C(OC(C)=O)C(COC(C)=O)O6)nn5)cc4)OC[C@]32C)[C@@H]1/C=C/C1=CCOC1=O (some centres undefined) | 47.3% |
| Cc1cccc(CO)c1 | 107% |
| O=C1/C(=C(/c2ccccc2)N2CCOCC2)Cc2ccccc21 | -19% (active) |
| NS(=O)(=O)Oc1ccc(-c2ccc3sccc3c2)cc1 | 87.1% |
| CC1=NNC(=O)C1C (centres undefined) | 95.8% |
| O=C(O)C(=Cc1c2ccccc2cc2ccccc12)C(=O)O | 116% |
| O=C1/C(=C/c2c[nH]c(=O)[nH]c2=O)SC(=S)N1Cc1ccccc1 | 109% |
| O=C1/C(=C/c2ccccn2)SC(=S)N1N1CCOCC1 | 101% |
| COc1ccc(/C(=C2\O[C@@H]([C@H](O)CO)[C@H]3OC(C)(C)O[C@@H]23)c2cc(OC)c(OC)c(OC)c2)cc1O | 107% |
| COc1cc(CNC(=O)CCCC/C=C/C(C)C)ccc1OCc1cn(-c2ccc([N+](=O)[O-])cc2)nn1 | 77.4% |
